# HP1b binding inh = HP1-beta chromodomain-methylated histone interaction inhibition; P83916; Potency, µM (series often up to 114 µM), inactives show top-dose activity change, negative = inhibition, actives largely listed as inhibitors; AlphaScreen HP1-beta / biotin-H3K9me3 peptide binding; actives 0.56% (n = 390,000); further: nearly all actives have a fitted effect of over 70% in size
#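 Compound inhibition of the preformed complex between 50 nM HP1-beta and 50 nM biotinylated H3K9me3 peptide was read by AlphaScreen. Buffer was PBS pH 7.4 with 0.01% Tween-20. Incubations ran 30 min at room temperature, with 10 ug/mL donor/acceptor beads.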
# Sfp PPTase inh = inhibitors of Bacillus subtilis Sfp phosphopantetheinyl transferase; Biochemical Sfp PPTase activity, qHTS; Q9F4F7; Potency, µM, for the others: largest response in the series, negative = inhibition, usual class: inhibitors; AID 1490; actives 3.5% (n = 310,000);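 further: the enzyme is Sfp with the accession as filed and its product quenches rhodamine fluorescence; 0% = enzyme reaction without inhibitor and -100% = no enzyme wells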
#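 Buffer: 50 mM Hepes-Na pH 7.6, 10 mM MgCl2, 0.01% Nonidet P-40, 0.01% BSA. Enzyme 15 nM, pre-exposed to compound 15 min; substrates then added and fluorescence change tracked over 30 min.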
# G9a block = G9a (human) methyltransferase inhibition. Q96KQ7. G9a H3K9 monomethylation, AlphaScreen, 2 h. Potency, µM (highest dose often 102 µM), without a hit: at the top dose activity, negative = inhibition, most hits filed as inhibitors. actives 8.8% (n = 350,000); further: on the % scale 0 is the no-effect control and ±100 the full control effect; nearly all actives have a fitted effect of over 75% in size
#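 Signal arises when biotinylated H3K9 peptide, once monomethylated, bridges streptavidin donor and antibody-captured acceptor beads. Enzyme at 20 nM was preincubated 15 min with test compounds; peptide 500 nM and SAM 20 uM then reacted for 2 h.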
# JMJD2A Tudor = JMJD2A Tudor domain (human) inhibition. AlphaScreen JMJD2A-Tudor / H3K4me3 peptide binding. Potency, µM (doses to about 114 µM), inactives show at the highest dose activity change, negative = inhibition, hits mostly inhibitors. O75164. actives 4.4% (n = 390,000); further: on the % scale 0 is the no-effect control and ±100 the full control effect; nearly all actives have a fitted effect of over 50% in size
# BAZ2B block = BAZ2B (human) inhibition; Q9UIF8; AlphaScreen BAZ2B-H3K14Ac peptide displacement; Potency, µM (doses to about 114 µM), inactives show at the highest dose activity change, negative = inhibition, usual class: inhibitors; actives 4.4% (n = 360,000); AID 504333; further: on the % scale 0 is the no-effect control and ±100 the full control effect; nearly all actives have a fitted effect of over 60% in size
#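 AlphaScreen displacement of biotin-H3(5-23)K14Ac peptide (50 nM final) from BAZ2B (50 nM final) in PBS pH 7.4, 0.01% Tween-20; complex preformed 30 min RT, then compounds (top 110 uM) 30 min RT, beads 20 min dark.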
# The depositor's hits bear a star; ? = inconclusive; . = no result shown; ! = not active in a repeat; [ ] = another dose, or the depositor's remark. This is a sample that favours compounds with a hit; in the whole collection about 12% have one here. The call rests on the fitted dose curve; in most records, active means well fitted curve in the direction sought with a large enough effect; inconclusive means small, poorly fitted or top-dose-only effect, or another doubt; inactive means no such curve, though single readings can be large; an effect the other way counts as inactive or inconclusive. Potency means the concentration at half of the fitted maximal effect.
SMILES,HP1b binding inh,Sfp PPTase inh,G9a block,JMJD2A Tudor,BAZ2B block
CCn1c(N)cc(=O)[nH]c1=S,49%,.,.,-10%,.
Cc1ccc(CNC(=O)Nc2ccc(F)cc2)n1C,29%,-10%,50µM*,?,-36%
CCCC1=NN2C(=N)/C(=C\c3cc(C)n(Cc4ccccc4)c3C)C(=O)N=C2S1,50%,-18%,5%,-24%,-2%
CC[C@H](NC(=O)[C@H](CCCN=C(N)N)NC(=O)[C@H](Cc1c[nH]c2ccccc12)NC(=O)[C@@H](N)CS)C(=O)N[C@@H](CCCN=C(N)N)C(=O)N[C@@H](Cc1ccc(O)cc1)C(N)=O,.,-8%,.,.,.
COCCN(C(=O)CSc1nc2ccc(C)cc2[nH]1)c1c(N)n(Cc2ccccc2)c(=O)[nH]c1=O,22%,-9%,?,-16%,-8%
Cc1ccccc1NC(=O)COc1coc(CN2CCCc3ccccc32)cc1=O,6%,.,50µM*,?,50µM*
CCCCN=C(NNc1ccc(Br)cc1)C(=O)OCC,-10%,-3%,11µM*,?,?
O=C1N/C(=N\S(=O)(=O)Cc2ccccc2)S/C1=C/c1cc([N+](=O)[O-])ccc1O,13%,28µM*,40µM*,-27%,-32%
CCCC1(C)C(C#N)C(=O)NC(=O)C1C#N (centres undefined),22%[57 µM],.,.,2%,.
O=C(Nc1ccc2cccnc2c1)c1ccc(Br)cc1,126%,-10%,23%[0.501 µM],104%,92%
COc1ccccc1N1CCN(C(=O)c2ccc3c(=O)n(Cc4ccc5c(c4)OCO5)c(=O)[nH]c3c2)CC1,15%,15%,-7%,-5%,-19%[57.1 µM]
Cc1ccc(SCC(=O)OCC(=O)NC2CCCCCCC2)cc1,79%,.,9%[0.501 µM],21%,32%
COCCOC(=O)/C(C#N)=C/c1cn(Cc2ccccc2)nc1-c1cccnc1,16%,10%,?,35µM*,79µM*
COc1cccc(C2/C(=C(/O)c3cnn(-c4ccccc4)c3C)C(=O)C(=O)N2CCN(C)C)c1OC (centres undefined),21%,16%,14µM*,-15%[57.1 µM],?
CCCCN1C(=O)C(NC(C)=O)c2cc(Br)ccc21 (centres undefined),37%,-1%,2.5µM*,-2%[57.1 µM],-8%
COCCNC(=O)COc1ccc(Nc2ccccc2)cc1,0%,-20%,50µM*,-21%,?
O=C1CN(c2ccccc2Cl)C(=O)CN1c1ccccc1Cl,7%,11%,12%[12.7 µM],0%,10%
CC(=O)NCCNC(=O)c1ccc(Sc2ccccc2)c([N+](=O)[O-])c1,35%,7%,-11%[59 µM],-22%,-29%
COc1cc(/C=C2/SC(=S)N(Cc3ccccc3)C2=O)ccc1OS(C)(=O)=O,-26%,4%,13µM*,?,?
CN(C)/C=C/C(=O)c1cnc(-c2ccccn2)s1,-1%,8%,-2%,-18%,-2%
COc1ccc(CNC(=O)[C@H](C)[C@@H]2C[C@@]2(C)[C@@H](NC(=O)OCc2ccccc2)c2ccccc2)cc1OC,38%,14%,50µM*,-12%,-37%
N#Cc1c(SCC(=O)Nc2ccccc2C(F)(F)F)sc2c(O)cc(=O)[nH]c12,14%,14µM*,-15%[59 µM],-14%,-24%
COc1ccc(S(=O)(=O)N2CCN(Cc3ccc(OC)c(OC)c3)CC2)cc1,55%,8%,.,-8%,7%
COc1cccc(/C=N/Nc2ncnc3scc(-c4ccccc4)c23)c1OC,27%,-16%,50µM*,?,-27%
COc1ccc(Nc2c(-c3ccc(C)o3)nc3ccccn23)cc1,-18%,.,.,?,.
SMILES,HP1b binding inh,Sfp PPTase inh,G9a block,JMJD2A Tudor,BAZ2B block
O=C(COc1ccc(Br)cc1Cl)NC1CCN(Cc2ccccc2)CC1,19%,11%,11%,-23%,-19%
COc1ccccc1CN1CCN(Cc2ccco2)CC1,?,?,45µM*,4µM*,25µM*
CCOCCc1nn2c(=O)cc(COC(=O)c3ccccc3NC(=O)c3cccs3)nc2s1,-1%,.,-10%[59 µM],-20%,2%
COc1ccc(NC(=O)c2nc(S(C)(=O)=O)ncc2N(Cc2ccc(C)cc2)Cc2ccco2)cc1Cl,28%,.,-34%[59 µM],-15%,-26%
O=[N+]([O-])c1ccc(Cl)c(/C=N/n2c(-c3cccnc3)n[nH]c2=S)c1,.,8%,5.6µM*,.,-19%
COc1ccc(CC(=O)NNC(=O)c2cccs2)cc1OC,16%,23%,2%,32µM*,-6%
Cc1ccc(C(=O)OCC(=O)c2ccc(CC(=O)N3CCOCC3)s2)c(C)c1,-36%,.,45µM*,13µM*,50µM*
O=C(Nc1ccc(Br)cc1F)c1cc(S(=O)(=O)NCc2ccc(F)cc2)ccc1F,18%,.,3%[59 µM],0%,1%
Cc1ccc(NC(=O)/C(C#N)=C/c2ccccc2Cl)cc1C,14%,.,-53%[59 µM],-13%,?
O=C(NC(=S)NCCCN1CCOCC1)c1ccco1,24%,-17%,40µM*,-8%,-18%
O=[N+]([O-])c1cc(CN2CCOCC2)c2cccnc2c1O,24%,12%,?,7.9µM*,3.2µM*
NNc1nc2cc3c(cc2s1)OCCO3,25%,40µM*,71µM*,-3%,?
COc1ccccc1C(=O)NCC(=O)NC(C)c1ccc(-n2ccnc2)cc1 (centres undefined),10%,3%,10µM*,-20%,-2%
O=C1CN(C(=O)C2CCCCC2)C(c2ccccc2)c2cc(F)ccc2N1 (centres undefined),12%,.,-4%[59 µM],-28%,-3%
Cc1ccc(CN2CCN(/N=C/c3cc(Br)ccc3F)CC2)cc1,-1%,5%,56µM*,?,50µM*
O=C1Cc2ccccc2Sc2cc(OCCCN3CCCCC3)ccc21,5%,-4%,?,-25%,-9%
O=C(Nc1ccc(O)c(-c2nc3ccccc3s2)c1)c1cccs1,32%,?,10%[59 µM],-2%,10%
CCOc1ccc(NC(=O)CN(Cc2ccccc2)S(=O)(=O)c2ccc3nc(C)sc3c2)cc1,11%,.,49%[59 µM],-18%,7%
CCc1ccc(OCC(=O)N(Cc2ccc(C)cc2)Cc2ccco2)cc1,125%,.,125%[59 µM],62%,98%
Fc1ccc(NC(=S)NCc2ccc3c(c2)OCO3)cc1,13%,18%,0%,-26%,-20%
S=C(NCCc1ccccc1)NCc1cccc(Cl)c1,37%,-1%,8.9µM*,3%,?
O=C(COC(=O)c1ccc[nH]c1=O)NCCCc1ccccc1,3%,.,-14%[12.7 µM],-9%,6%
O=C1CCCC2=C1C(c1ccc(O)c(O)c1)Nc1ccc3ccccc3c12 (centres undefined),?,.,.,28µM*,.
CCCCNC(=S)NNC(=O)CCn1nc(C)c(Br)c1C,33%,6%,72%[12.7 µM],-1%,12%
